In PubChem BioAssay (Tox21):
Results filed as inconclusive are left out. Where a call stands in place of a potency, no number is given. Activity calls are given as the source filed them. Calls follow the shape of the dose curve; as a rule, active = well fitted cell-killing curve with a large enough effect in the repeat runs; inconclusive = weak or mixed curves, or effect the other way; inactive = no such curve, though single readings can be large or run the other way. Starred links: 1 amine or outer side, 2 acyl side, 3 side chain; linkers in the order of their positions; H or OH if unused. Positions of bridges follow the written chain, without caps; N, C: chain ends. Non-standard residues stand in square brackets, D forms with d. Residues, ends and D or L forms follow the SMILES beside them. *: point of attachment. X5 = NC1=N[C@@H]([C@H](N[*:1])C(=O)[*:2])C[C@H](O)N1; ΔAla(Z-3-ureido) = NC(=O)N/C=C(\N)C(=O)O; β3hOrn = NCCC[C@H](N)CC(=O)*; Dap = NC[C@H](N)C(=O)O

assay: qHTS assay to identify aromatase inhibitors - cell viability counter screen (AID 743084); details: MCF-7 aro ERE viability, CellTiter-Fluor, 24 h; series mostly up to 70.3 µM;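 also: cells stimulated with testosterone during compound exposure; nearly all actives have a fitted effect of over 55% in size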

| SMILES | Potency |
| --- | --- |
| C=C1c2c(Cl)ccc(O)c2C(O)=C2C(=O)[C@]3(O)C(O)=C(C(N)=O)C(=O)[C@@H](N(C)C)[C@@H]3[C@@H](O)[C@H]12 | inactive |
| O=P(O)(O)C(O)(Cc1cnc2ccccn12)P(=O)(O)O | inactive |
| CCCCCCCCCCCCCCCCCC(=O)OCCO | inactive |
| COc1cc(S(C)=O)ccc1-c1nc2ncccc2[nH]1 (configuration not stated) | inactive |
| c1ccc2c(CCC3CCNCC3)c[nH]c2c1 | inactive |
| CN[C@@H]1[C@@H](O)[C@@H](O[C@@H]2[C@@H](O)[C@H](OC3OC(CN)=CCC3N)[C@@H](N)C[C@H]2N)OC[C@]1(C)O (some centres not stated) | inactive |
| Cc1cc(Nc2ccccc2C(=O)O)ccc1Cl | inactive |
| NCCCC[C@H](NC(=O)[C@@H]1CCCN1C(=O)[C@@H]1CSSC[C@H](N)C(=O)N[C@@H](Cc2ccccc2)C(=O)N[C@@H](Cc2ccccc2)C(=O)N[C@@H](CCC(N)=O)C(=O)N[C@@H](CC(N)=O)C(=O)N1)C(=O)NCC(N)=O | inactive |
| O=c1[nH]cnc2[nH]cc(CN3CCCCC3)c12 | inactive |
| O=C(O)c1ccc(OCCn2ccnc2)cc1 | inactive |
| CNC[C@@H]1CC[C@@H](N)[C@@H](O[C@H]2[C@H](O)[C@@H](O[C@H]3OC[C@](C)(O)[C@H](NC)[C@H]3O)[C@H](N)C[C@@H]2N)O1 | inactive |
| CN(CCO)CC(O)Cn1cnc2c1c(=O)n(C)c(=O)n2C (configuration not stated) (tested in a mixture with another compound) | inactive |
| Nc1ccn(C[C@@H](CO)OCP(=O)(O)O)c(=O)n1 | inactive |
| CN=C(NC)NCc1ccccc1 | inactive |
| C[N+](C)(CCCCCC[N+](C)(C)C1c2ccccc2-c2ccccc21)C1c2ccccc2-c2ccccc21 | inactive |
| Nc1ncnc(Nc2ccc(Cl)cc2)n1 | inactive |
| O=P(O)(O)OC(Cn1cncn1)(Cn1cncn1)c1ccc(F)cc1F | inactive |
| C[C@]12C=CC(=O)C=C1CC[C@@H]1[C@@H]2[C@@H](O)C[C@@]2(C)[C@H]1CC[C@]2(O)C(=O)COC(=O)CCC(=O)O | inactive |
| CCCC(=O)N1CCCN(c2nc(N)c3cc(OC)c(OC)cc3n2)CC1 | inactive |

| SMILES | Potency |
| --- | --- |
| OCC(O)COc1ccc(Cl)cc1 (configuration not stated) | inactive |
| C[C@]12CCC(=O)C=C1CC[C@@H]1[C@@H]2[C@@H](O)C[C@@]2(C)[C@H]1CC[C@]2(O)C(=O)COP(=O)(O)O | inactive |
| Cc1ccccc1CNc1ncnc2c1ncn2[C@@H]1O[C@H](CO)[C@@H](O)[C@H]1O | inactive |
| CC(=O)OC[C@H]1O[C@@H](O[C@H]2[C@H](O)[C@@H](OC(=O)c3ccccc3C(=O)O)[C@H](O)O[C@@H]2COC(C)=O)[C@H](O)[C@@H](OC(=O)c2ccccc2C(=O)O)[C@@H]1O | inactive |
| CCC(C)C(C(=O)OCC[N+](C)(CC)CC)c1ccccc1 (configuration not stated) | inactive |
| CCOC(=O)[C@H](CCc1ccccc1)N[C@H]1CCCN2CCC[C@@H](C(=O)O)N2C1=O | inactive |
| C#CCC(Cc1cnc2nc(N)nc(N)c2n1)c1ccc(C(=O)N[C@@H](CCC(=O)O)C(=O)O)cc1 (some centres not stated) | inactive |
| CCN(CC)c1ccc(N=Nc2ccc(S(=O)(=O)N(C)C)cc2)c(S(=O)(=O)NCC[n+]2ccccc2)c1 | inactive |
| NCCC[C@H](N)CC(=O)N[C@H]1CNC(=O)[C@H]([C@H]2C[C@H](O)NC(N)=N2)NC(=O)/C(=C/NC(N)=O)NC(=O)[C@H](CO)NC(=O)[C@H](CO)NC1=O (β3hOrn-[Dap]SS[ΔAla(Z-3-ureido)][X5]; lactam 1-C) | inactive |
| O=C[C@H](O)[C@@H](O)[C@H](O[C@H]1O[C@H](CO)[C@@H](O[C@H]2O[C@H](CO)[C@@H](O)[C@H](O)[C@H]2O)[C@H](O)[C@H]1O)[C@H](O)CO | inactive |
| CC(=O)N[C@@H](CC(=O)N[C@@H](CCC(=O)O)C(=O)O)C(=O)O | inactive |
| CC1(C)S[C@@H]2[C@H](NC(=O)C(C(=O)Oc3ccc4c(c3)CCC4)c3ccccc3)C(=O)N2[C@H]1C(=O)O (some centres not stated) | inactive |
| CC(=O)OCC(=O)[C@@]1(O)[C@H](C)C[C@H]2[C@@H]3C[C@H](F)C4=CC(=O)C=C[C@]4(C)[C@H]3[C@@H](O)C[C@@]21C | inactive |
| Cc1c(O)cc2c(c1C)O[C@](C)(CCC[C@H](C)CCC[C@H](C)CCCC(C)C)CC2 | inactive |
| CCCCCCCCCCCCCCCC(=O)OC[C@@H](COP(=O)([O-])OCC[N+](C)(C)C)OC(=O)CCCCCCCCCCCCCCC | inactive |
| CCCCCCCCCCCCCCCCCCOP(=O)([O-])OC1CC[N+](C)(C)CC1 | inactive |
| C=C1CC2C3CCC4=CC(=O)C=C[C@]4(C)[C@@]3(F)[C@@H](O)C[C@]2(C)[C@@]1(O)C(=O)COC(C)=O (some centres not stated) | inactive |
| CO[C@H]1[C@@H](O)[C@H](N)[C@@H](O[C@H]2O[C@H]([C@H](C)N)CC[C@H]2N)[C@H](O)[C@@H]1N(C)C(=O)CN | inactive |
